Data as given in the supplement of paper PMC4371806.
The full ranking holds about 2,300 compounds; the median of “plate-normalized OD600 growth (mean of duplicates)” is about 0.29, and the lowest 2% start at about 0.22. The sample holds the lowest values, similar compounds and a random draw of the others, so the mix is not that of the screen.

Test system: Escherichia coli BW25113
Experiment: plate-normalized OD600 growth (mean of duplicates) (OD600 (normalized)); higher = more growth (less inhibition)
Conditions: 10 µM
Method: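 E. coli BW25113 in LB (100 µl, 96-well, no shaking) was exposed to 10 µM of each compound from a ~30,000-member library and grown at 37°C for 24 h or 15°C for 48 h, in duplicate. Growth was read as OD600 and the duplicate ODs were normalized across screening plates to correct plate-to-plate variation. Hits were >3σ below the mean OD600 at 15°C and <2σ below the mean at 37°C.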

Compound | plate-normalized OD600 growth (temperature: 15°C, 48 h) | plate-normalized OD600 growth (temperature: 37°C, 24 h)
Cc1cc(/C=N/NC(=O)c2cc3ccccc3o2)c(C)n1-c1ccc(C23CC4CC(CC(C4)C2)C3)cc1 | 0.244 | 0.607
COc1ccc(C2CC(=O)N2C2(C(=O)Nc3c(C)cccc3C)CCCCC2)cc1OC (centres undefined) | 0.24 | 0.605
CCOC(=O)c1ccc(-n2nnnc2C(c2ccc(Cl)cc2Cl)N2CCOCC2)cc1 (centres undefined) | 0.241 | 0.645
COc1ccc(NC(=O)/C=C/c2cccc(Oc3ccccc3)c2)cc1 | 0.245 | 0.633
CC1(C)C2CCC1(C)C(N/C(=C(/C(Cl)=C(Cl)Cl)[N+](=O)[O-])n1nnc3ccccc31)C2 (centres undefined) | 0.253 | 0.629
CC1COCCN1c1cc(N2CCCCC2C(F)(F)F)[nH]c(=O)c1 (centres undefined) | 0.265 | 0.635
Cc1ccccc1OCC(=O)Nc1cccc(N2C(=O)c3ccccc3C2=O)c1 | 0.235 | 0.661
C/C(=N/OC(=O)c1ccc(Cl)cc1)c1ccc(F)cc1 | 0.236 | 0.601
COc1ccc(Cc2nnc(-c3ccc(-c4cccs4)s3)o2)cc1 | 0.258 | 0.615
N#CC(C(=O)Nc1cccc(C(F)(F)F)c1)C(=S)Nc1ccccc1Cl (centres undefined) | 0.254 | 0.644
Cc1ccc(C2=Nc3ccccc3N=C(C(Cl)Cl)C2)cc1 | 0.25 | 0.629
O=C(NCCSCc1ccco1)c1ccc(Cl)cc1 | 0.25 | 0.605
O=C1CCc2cccc3cccc1c23 | 0.235 | 0.604
Cc1ccc(N=Cc2ccc(Sc3nc4ccccc4s3)o2)cc1 | 0.245 | 0.625
CCOC(=O)C(=CNNC(=O)c1ccccc1-n1cccc1)C(=O)OCC | 0.213 | 0.618
C/C(CC(=O)Nc1ccc(N(C)C)cc1)=N\NC(=O)COc1ccc(C)cc1 | 0.236 | 0.627

Compound | plate-normalized OD600 growth (temperature: 15°C, 48 h) | plate-normalized OD600 growth (temperature: 37°C, 24 h)
O=C1C=C(Cl)CC(c2ccc(C(F)(F)F)cc2)C1 (centres undefined) | 0.243 | 0.607
CCOc1ccc(NC(=O)CC2S/C(=N\N=C\c3ccc(C)s3)NC2=O)cc1 (centres undefined) | 0.222 | 0.624
Clc1ccc2nc(N3CCOCC3)nc(-c3ccccc3)c2c1 | 0.251 | 0.61
CC(C)CC(=O)N(NC(=O)c1ccccc1)c1ccccc1 | 0.22 | 0.615
O=C(N/N=C/c1ccc(OC(=O)c2cccc(F)c2)cc1)C1=NNC(c2ccccc2)(c2ccccc2)C1 | 0.267 | 0.624
CC1(O)N(CCN)C(=O)OC12CCCCC2 (centres undefined) | 0.269 | 0.626
Nc1nc(=Nc2ccccc2)n2c(n1)sc1ccccc12 | 0.243 | 0.61
O=C(NC(=S)Nc1ccc(Cc2ccncc2)cc1)c1cccc2ccccc12 | 0.259 | 0.614
COc1ccc(C2SCC(=O)N2CCN2CCCCC2)cc1 (centres undefined) | 0.238 | 0.618
CCc1c(C)nc2cc(-c3ccc(Cl)cc3)[nH]n2c1=O | 0.214 | 0.632
O=C1C(Cl)=C(Oc2cc(Cl)c(Cl)cc2Cl)C(=O)c2ccccc21 | 0.211 | 0.613
O=C1NC(=O)c2cc(-c3ccc([N+](=O)[O-])cc3)ccc21 | 0.241 | 0.631
COc1ccc(C(=O)NCC(=O)N/N=C(\C)c2cccc(N)c2)cc1OC | 0.249 | 0.633
COc1ccc2[nH]c(C)c(CCNS(=O)(=O)c3cc(Cl)ccc3Cl)c2c1 | 0.249 | 0.606
N#C/C(=C\c1ccc(OC(=O)c2cccc([N+](=O)[O-])c2)cc1)C(=O)c1ccccc1 | 0.211 | 0.634
N/C(=N/OC(=O)c1ccccc1)c1ccc(-c2csnn2)cc1 | 0.252 | 0.6
